Pf growth 48h: inhibits P. falciparum growth in the first generation, 48 h. 310,000 compounds, 5.9% hits. Potency, µM (doses to about 28.7 µM), for the others: at the top dose activity change, negative = inhibition, hits mostly inhibitors. P. falciparum luciferase growth in erythrocytes, 48 h
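Firefly luciferase activity from engineered P. falciparum reports growth; inhibitors lower the luminescent signal. Cultures contained 2% hematocrit erythrocytes at 0.1% final parasitemia.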
AMA1 RON2 block: disrupts binding of P. falciparum AMA1 to RON2; AlphaScreen AMA1-biotinylated RON2 peptide binding; Potency, µM (series often up to 58.2 µM), inactives show at the highest dose activity change, negative = inhibition, hits mostly inhibitors; 360,000 compounds, 0.2% hits;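 further: 0% = vehicle wells and -100% = peptide control; nearly all actives have a fitted effect of over 45% in size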
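AMA1 (3D7) with his tag at 25 nM final met compounds first, then biotinylated RON2 peptide at 25 nM; detection used donor plus acceptor beads, 10 µg/mL apiece, read by AlphaScreen after 30 min at room temperature.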
HCV inhibitor: HCV inhibition; Potency, µM (top dose mostly 41.8 µM), for the others: at the highest dose activity change, negative = inhibition, hits mostly inhibitors; Huh7.5.1 HCVcc-Cre infection, luciferase reporter, 44 h; 340,000 compounds, 3.4% hits
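Antiviral activity was scored by luciferase reporter output from cells infected with HCVcc-Cre (~0.5 moi) in presence of compound, 44 h infection period, cells seeded 1,000/well 4 h prior.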
Pf growth 96h: P. falciparum growth inhibition at 96 hour, primary screen for plastid delayed-death inhibitors; P. falciparum luciferase reporter growth, 96 h; Potency, µM (titrated, usually from 28.7 µM), for inactives: at the top dose activity change, negative = inhibition, actives largely listed as inhibitors; 320,000 compounds, 6.9% hits; AID 504834
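Two parasite generations (96 h, 37 C, 5% CO2) of compound exposure in infected erythrocytes (0.05% parasitemia, 2% hematocrit). Luciferase-reporter P. falciparum; decreased luminescence indicates inhibited growth, aimed at apicoplast-acting delayed death.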
* marks the source's active call; other numbers are inactive results; ? = inconclusive; / = not tested or not shown; ! = repeats disagree. In the library only some 11% were active in any assay of this set; here they are far more common. The call rests on the fitted dose curve; in most records, active means well fitted curve in the direction sought with a large enough effect; inconclusive means small, poorly fitted or top-dose-only effect, or another doubt; inactive means no such curve, though single readings can be large; an effect the other way counts as inactive or inconclusive. Unless noted, on the % scale 0 is the no-effect control and ±100 the full control effect; potency means the concentration at half of the fitted maximal effect.

SMILES	Pf growth 48h	AMA1 RON2 block	HCV inhibitor	Pf growth 96h
CCCCCP(=O)(O)c1ccccc1	15%	7%	2%	32%
Oc1cccc(Oc2ncc(C(F)(F)F)cc2Cl)c1	0%	-18%	0%	2%
Cc1ccc(C(=O)N2c3ccc(F)cc3CCC2C)o1 (centres undefined)	?	3%	-5%	?
CCC(C)(C)C1CCc2c(sc(NC(=O)c3ccoc3C)c2C(N)=O)C1 (centres undefined)	-6%	-6%	10%	/
CCC(C)NC(=O)CCNS(=O)(=O)c1ccc(Br)cc1 (centres undefined)	-9%	1%	-27%	7.4µM*
[O-][n+]1c(/C=C/c2ccccc2)ccc2ccccc21	110%	-8%	10µM*	6.6µM*
CCn1c(CNc2nc3ccccc3n2C(C)C)nc2ccccc21	?	9%	-22%	12µM*
COc1ccc(CC(=O)N2CCN(c3ccccc3F)CC2)cc1OC	7%	-11%	11µM*	22%
Cc1cc(C(=O)NC2CCCN(Cc3ccc(Cl)cc3)C2)c(C)o1 (centres undefined)	10µM*	5%	-6%	?
COc1ccccc1CNC(=O)[C@H](NC(=O)C1CCN(C(=O)[C@@H](N)CCSC)CC1)C(C)C	-7%	98%	-8%	?
CC(=O)Nc1ccc(NC(=O)CCS(=O)(=O)c2ccc3c(c2)oc(=O)n3C)cc1	17%	7%	8%	9.3µM*
COc1ccc(C(=O)Nc2ccccc2N2CCN(C(=O)C(C)C)CC2)cc1Cl	12µM*	14%	?	-29%
CC(C)c1ccc(OCc2ccc(C(=O)O)o2)cc1	1µM*	-2%	21%	244%
CCOc1ccc(C(C)NC(=S)NCc2ccc(F)cc2)cc1 (centres undefined)	?	3%	?	-19%
CCCCOc1ccc(C(=O)NCC(=O)NCCOc2ccccc2OC)cc1	-8%	-5%	13µM*	-3%
CCN(CC)CC(=O)Nc1cccc2c1C(=O)c1ccccc1C2=O	19%	-7%	-23%	-22%
O=C(CNc1ccc2ccccc2c1)N/N=C/c1ccc(OC(=O)/C=C/c2ccco2)cc1	8.3µM*	21%	5%	31%
COC(=O)C1=C(c2ccc(F)cc2OCc2ccccc2)C[C@@H]2CC[C@H]1N2C(=O)N1CCCCC1	?	2%	?	?
C[C@@H]1O[C@H](CCc2cccc(Cl)c2)CC2=C1C(=O)OC(C)(C)O2	/	9%	/	/
COc1ccc(NC(=S)N2CCC(N(C)CC3CCCO3)CC2)cc1Cl (centres undefined)	36%	-9%	-14%	6.6µM*
NC(N)=NC(=O)Cc1c(Cl)cccc1Cl	?	-9%	-11%	1.9µM*!
C=CCOc1ccccc1CN(C(=O)CCl)c1ccc2c(c1)OCO2	?	-15%	?	12µM*
CCO[C@H]1OC(C(=O)N2CCOCC2)=C[C@@H](C2CC2)[C@@H]1CCCO	10%	22%	3%	47%
CC(=O)Oc1ccccc1/C=C/c1ccc2ccccc2[n+]1C	?	-2%	?	192%
CCN1C(=O)N[C@@H](c2cccc(C(F)(F)F)c2)[C@@H](C(=O)OC)[C@H]1C	/	1%	7%	/
SMILES	Pf growth 48h	AMA1 RON2 block	HCV inhibitor	Pf growth 96h
COC(=O)C1=C(c2ccc(F)cc2OCc2ccccc2)C[C@@H]2CC[C@H]1N2C(=O)NC1Cc2ccccc2C1	?	-4%	11µM*	1.7µM*
CCOc1cc2c(cc1OCC)-n1cccc1C(c1ccc(OC)cc1)NC2 (centres undefined)	?	-22%	-29%	?
C=CCc1c(C)nc(SC)nc1Nc1ccc(C)cc1	-19%	29%	10µM*	/
CCOc1ccccc1C(=O)N1CCN=C1SC	/	0%	5%	15µM*
Cc1ccc(-n2c(-c3ccccc3)c[n+]3c2CCC3)cc1	1µM*	-12%	-29%	0.74µM*
CCCNC(=O)c1ccccc1NC(=O)c1ccccc1N(C)S(=O)(=O)c1ccc(C)cc1	8.3µM*	-3%	?	11%
CC1(C(=O)NS(=O)(=O)c2cccs2)CCN1C(=O)c1ccccc1CCc1ccccc1 (centres undefined)	/	3%	/	/
O=C(O)Cc1ccc2c(c1)N(S(=O)(=O)c1cccs1)CC(C(=O)O)O2 (centres undefined)	14%	-1%	5%	25%
CSc1ccc(C(=O)N2CCC(CCC(=O)NC3CC3)CC2)cc1	-16%	0%	22%	-2%
Clc1ccccc1CN1CCN(c2ncccn2)CC1	-4%	?	-9%	?
CC(C)C[C@H](NC(=O)NC1CCCc2ccccc21)C(=O)O (some centres undefined)	2.3µM*	5%	7%	17%
Nc1ccc(O)c2c1C(=O)c1ccccc1C2=O	101%	7.1µM*	5µM*	127%
Cc1cc(C)nc(N2Cc3ccccc3C2=N)n1	15µM*	4%	0%	?
CSCCC(NC(=O)c1ccccc1)C(=O)N1CCN(C(c2ccccc2)c2ccccc2)CC1 (centres undefined)	?	-17%	13µM*	1.9µM*
OC(CNCCCCNCC(O)C(F)(F)F)C(F)(F)F (centres undefined)	11%	39%	3%	27%
CC(C)CNC(=O)Cn1nc(C(F)(F)F)c2c1CCCC2	20%	-9%	2%	10µM*
COC(=O)c1ccc(OCCOc2ccccc2C)cc1	13%	62%	2%	1.3µM*
Cc1ccc(NC(=O)C2CCCN2C(=O)OCc2ccccc2)cc1F (centres undefined)	7%	15%	?	?
CC(=O)n1cc(CO)c2ccccc21	13%	8%	12%	1%
FC(F)(F)c1cc(C(F)(F)F)c2ccc(N/N=C/c3ccccc3)nc2n1	36%	-3%	3%	0.47µM*
COc1ccc(OC)c(C2CC(c3c(-c4ccccc4)c4cc(Cl)ccc4[nH]c3=O)=NN2S(C)(=O)=O)c1 (centres undefined)	9.3µM*	5%	-14%	2.1µM*
COC(=O)C1=C(c2ccc(-c3ccccc3)c(F)c2)C[C@@H]2CC[C@H]1N2C(=O)NCCOc1ccccc1	3.3µM*	-4%	13µM*	?
COc1ccccc1NC(=O)c1ccc(CSc2ccccc2)o1	19%	-9%	/	-9%
C=Cc1ccc(Cn2c(C)c(C(=O)NCc3ccc4c(c3)OCCO4)sc2=O)cc1	/	-13%	/	/
COc1ccc(NC(=O)C2CCCN2C(=O)OCc2ccccc2)cc1 (centres undefined)	9%	29%	7%	10%
COc1ccc(-c2sc3ccc(N4CCOCC4)cc3c2C#CC2(O)CCCCC2)cc1	/	-10%	2.8µM*	/
C=C1c2ccccc2NC(=S)N1Cc1ccc2c(c1)OCO2	18%	47%	-15%	94%
Cc1c(Cl)c([N+](=O)[O-])nn1CC(=O)NC12CC3CC(CC(C3)C1)C2	/	-2%	-5%	?
COc1cccc(O)c1CN1CCCC(C(=O)c2cccc(C(F)(F)F)c2)C1 (centres undefined)	2.9µM*	?	?	?

Source: PubChem
